Mcl1-Noxa inh – disrupts binding of human Mcl-1 to Noxa peptide; Q07820; inhibition, % at 21.7 µM; TR-FRET Mcl-1/Noxa peptide binding, 2 h; 220,000 tested, 1.5% active;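 active means compounds that cut the protein-peptide binding signal by more than 50% relative to plate controls in a single-dose test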;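 further: His-tagged Mcl-1 with rhodamine Noxa BH3 peptide and terbium anti-His antibody; 0% = Mcl-1 plus Noxa peptide wells and 100% = peptide-only wells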
Mcl-1 Bim block – human Bim-Mcl-1 interaction inhibition; AID 1009; Bead-based flow cytometry, Bim peptide-Mcl-1 binding; inhibition, % at 10 µM; 190,000 tested, 0.1% active; in the data active means inhibition above about 40%;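 further: 0% = no compound tracer wells and 100% = peptide blocker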
Pf gametocyte – P. falciparum stage V gametocyte viability inhibition | P. falciparum stage V gametocytes, ATP luminescence, 24 h | inhibition, % at 10.9 µM | 150,000 tested, 0.065% active;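 active means inhibition above the mean plus 3 SD of compounds within the control limits, set per campaign, cut at about 38% in these data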;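 further: 0% = DMSO wells and 100% = medium only without gametocytes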
eIF4E 4G PPI – inhibitors of eIF4E and eIF4G interaction in translation initiation | AID 782 | inhibition, % at 21.7 µM | 220,000 tested, 0.37% active | TR-FRET eIF4E-eIF4GI(517-606) binding, 2 h;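 active means inhibition above about 30%, limit read from the data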;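 further: 0% = full FRET control wells and 100% = background wells lacking eIF4GI fragment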
Mcl1-Bid inh – Mcl-1/Bid interaction inhibition; Q07820; TR-FRET Mcl-1/Bid-Dy647 peptide binding, 1536-well; inhibition, % at 21.7 µM; 220,000 tested, 0.97% active;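 active means compounds that cut the binding signal by more than half at the single screening dose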;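 further: His-tagged Mcl-1 with europium anti-His antibody binding Bid BH3 peptide; 0% = Mcl-1 plus peptide wells and 100% = peptide-only wells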
14-3-3 Bad inh – disrupts binding of bovine 14-3-3 zeta to phospho-Bad peptide. inhibition, % at 21.7 µM. AID 781. TR-FRET 14-3-3zeta/Dy647-pBad peptide displacement, 1 h. P63103. 220,000 tested, 0.71% active;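 active means inhibition above about 70%, limit read from the data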;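 further: 0% = full 14-3-3 plus peptide FRET controls and 100% = background without 14-3-3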
Active calls of the source: *; i = inactive; · = no result given; [ ] = another dose, or the depositor's remark. This is a sample that favours compounds with a hit; in the whole collection about 2.7% have one here.

SMILES | Mcl1-Noxa inh | Mcl-1 Bim block | Pf gametocyte | eIF4E 4G PPI | Mcl1-Bid inh | 14-3-3 Bad inh
Fc1ccc(N2CCN(C(c3cccs3)c3nnnn3C3CCCC3)CC2)cc1 (configuration not stated) | 8 | -1 | · | 3 | -13 | -11
CC(C)Nc1ccc(C(CC(N)=O)NC(=O)c2ccc(Br)cc2)cc1[N+](=O)[O-] (configuration not stated) | 2 | · | -11 | -2 | 65* | 6
CC1(C)CC(Cc2nc(=S)[nH][nH]2)C(=O)O1 (configuration not stated) | 5 | 2 | · | -3 | -41 | -19
Nc1ccc(C(=O)OCC(=O)Nc2ccc([N+](=O)[O-])cc2C(F)(F)F)cc1 | 38 | -5 | · | 7 | -8 | 9
CCOC(=O)c1cc(C#N)c(SCC(=O)OC)[nH]c1=O | 21 | · | -12 | 7 | 72* | 33
CCN(CC(=O)Nc1ccc2c(c1)OCCO2)S(=O)(=O)c1ccc(C)cc1 | -10 | -2 | 10 | 3 | -9 | 8
CCOc1ccc(CN2CCC(C(=O)N3CCN(c4ccccc4F)CC3)CC2)cc1OC | 20 | -2 | -33 | 8 | 34 | 74*
NC(=O)c1cnn(C2CCS(=O)(=O)C2)c1 (configuration not stated) | 4 | -3 | 9 | -5 | -8 | 1
Cc1c(N=Nc2c(-c3ccc([N+](=O)[O-])cc3)[nH]n(C(N)=S)c2=O)cccc1[N+](=O)[O-] | 116* | 0 | -13 | 33* | 98* | 92*
COc1cc(/C=C(/NC(C)=O)C(=O)O)cc(Cl)c1OCc1ccc(Br)cc1 | 102* | · | 11 | -1 | -19 | 2
CCOC(=O)c1cc(-c2ccc(N3CCOCC3)cc2)nn1-c1ccccc1C(=O)O | 6 | · | -18 | 38* | -256 | 24
O=C(NNc1c2ccccc2nc2ccccc12)c1ccccc1O | 64* | -18 | -7 | 14 | 23 | 3
COC(=O)C1=C(C)C(c2ccc(OC)cc2)NC(=O)N1 (configuration not stated) | 14 | 0 | 7 | 3 | -7 | -5
COc1ccc(NC(=O)Cc2c(SC)c3ccccc3n2Cc2ccccc2)cc1 | 78* | -4 | · | 0 | -4 | 3
COc1ccccc1NC(=O)CSc1nnnn1-c1ccc2c(c1)OCO2 | 0 | -2 | -10 | 0 | 99* | 4
CCN(CC)C(=O)CSc1nc2ccccc2c(=O)n1CCC(=O)NCc1ccc(F)cc1 | 0 | -2 | 22 | 2 | -14 | 3
CCn1c(C)nc2cc(C(=O)N/N=C/c3ccc(O)c(O)c3O)ccc21 | 95* | 11 | 12 | 78* | 42 | 36
CCN(CC)C(=O)C1CCCN(C(=O)Nc2ccccc2)C1 (configuration not stated) | 4 | -5 | · | -2 | -15 | 7
CC1=CC(C)(C)N2C(=O)C3(C(C#N)=C(N)OC4=C3C(=O)CC(C)(C)C4)c3c(C)c(C)cc1c32 (configuration not stated) | 7 | -1 | · | 1 | -4 | -10
O=C(CSc1ccccn1)N/N=C/c1cc([N+](=O)[O-])ccc1O | -53 | · | 9 | -13 | -63 | -4
COC(=O)c1ccccc1NC(=O)COC(=O)c1ccc(C)c(NC(=O)c2ccco2)c1 | -13 | 0 | 9 | 86*[fluorescence artefact?] | -16 | 89*[fluorescence artefact?]
Cc1ccc(SCc2cc(=O)[nH]c(/N=C(\N)Nc3ccc(C)c(C)c3)n2)cc1 | 14 | 1 | · | 49*[fluorescence artefact?] | -4 | -7
CCCCN(CCCC)CCn1cnc2c([nH]c3ccc(OC)cc32)c1=O | 55* | 3 | · | 5 | -30 | 4
CNC[C@H]1Oc2c(NC(=O)c3ccc(-c4nccs4)cc3)cccc2C(=O)N([C@@H](C)CO)C[C@@H]1C | · | · | 14 | · | · | ·
CCOC(=O)c1cnc(-n2nc(C)cc2C)nc1Nc1ccc(N(C)C)cc1 | 72* | 8 | · | -3 | -14 | 8
CN=c1scc(C)n1/N=C/c1cc(Br)c(O)c(Br)c1 | 29 | 1 | 0 | 7 | -12 | 6
Nc1nc2nc(-c3cccs3)cc(C(F)(F)F)n2n1 | 2 | -2 | -5 | 7 | 8 | 8
CCN1CCN(Cc2ccc(NC(=O)c3ccc(C)c(NC(=O)C4=NN(c5ccccc5)C(=O)C4)c3)cc2C(F)(F)F)CC1 | 63* | · | · | -7 | -58 | 63
O=c1c(Cl)c(N/N=C/c2ccc(Cl)cc2)cnn1-c1ccccc1 | 74* | -1 | -12 | 17 | 18 | 47

High-throughput results from PubChem.
